Here are results for 26 molecules from PubChem BioAssay (EPA / NIEHS).

Where “and” joins values, the source holds several entries; their conditions need not be identical. Equal values may be shown once. Calls of active or inactive are those of the source. The calls were made as follows: active = hit-call score of the fitted dose curve at least 0.9, where 1 is the maximum; inactive = score below 0.9.

Read-out in one assay: Fatty Acid-Binding Protein 1 (FABP1), FABP1 (gene 2168)
The assay is described as follows: LTEA_HepaRG_FABP1: Life Technologies and Expression Analysis (LTEA) Assay for Fatty Acid-Binding Protein 1 (FABP1) using HepaRG (AID 2283494). To be noted: mRNA level, 48 h; actives raise or lower the signal. The method in brief: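 qRT-PCR readout of FABP1 transcript (normalized to three housekeeping genes) after 48 h chemical exposure of HepaRG cells; eight concentrations, half-log steps, max 100 uM, 0.5% DMSO vehicle; gain or loss fitted relative to DMSO baseline.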
On to `Cc1nn(C)c(Oc2ccccc2)c1C=NOCc1ccc(C(=O)OC(C)(C)C)cc1`, for which the AC50 was 7.21 µM (active).

In the case of `S=C(S)NCCNC(=S)S.[Mn+2].[S-]C([S-])=NCCN=C([S-])[S-].[Zn+2]`, the AC50 was 1.18 µM (active) and 1.26 µM (active) and 1.71 µM (active).

As for `CCOC(=O)C(C)Oc1ccc(Oc2nc3ccc(Cl)cc3o2)cc1` (stereo unspecified), the result was inactive.

Regarding `CSC(=O)c1cccc2nnsc12`, the call was inactive.

Consider `O=C(O)c1ccccc1`, for which the molecule was called inactive.

Take `CC(=O)S[C@@H]1CC2=CC(=O)CC[C@]2(C)[C@H]2CC[C@@]3(C)[C@@H](CC[C@@]34CCC(=O)O4)[C@H]12`: the AC50 was 54.4 µM (active).

`CC(C)CCCCCCc1ccc(O)cc1`: the result was inactive.

`CCC(C)OC(=O)N1CCCCC1CCO` (stereo unspecified): the call was inactive.

In the case of `CCCCCOC(=O)COc1cc(N2C(=O)C3=C(CCCC3)C2=O)c(F)cc1Cl`, the outcome was inactive.

Consider `C=CCOC(Cn1ccnc1)c1ccc(Cl)cc1Cl` (stereo unspecified), for which the concentration at half-maximal activity (AC50) was 28.6 µM (active).

Consider `c1ccc(Nc2ccccc2)cc1`, for which the molecule was called inactive.

With `O=C(Nc1ccc([N+](=O)[O-])cc1Cl)c1cc(Cl)ccc1O`, the AC50 was 2.25 µM (active).

As to `C#CCOC(=O)[C@@H](C)Oc1ccc(Oc2ncc(Cl)cc2F)cc1`, the AC50 was 64.4 µM (active).

Turning to `CN(C)C(=O)Nc1ccc(Cl)c(Cl)c1`, the AC50 was 50 µM (active).

Read-out in a further assay: Cytochrome P450 4A22 (Homo sapiens) (UniProt Q5TCH4)
The assay is described as follows: LTEA_HepaRG_CYP4A22: Life Technologies and Expression Analysis (LTEA) Assay for Cytochrome P450 4A22 (CYP4A22) using HepaRG (AID 2283495). The following applies: mRNA level, 48 h; actives raise or lower the signal. The method in brief: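 HepaRG, 48 h post-plating -> serum-free induction medium; dosed 48 h, duplicate, 8 conc. (100 uM top, half-log), 0.5% DMSO. Readout: CYP4A22 mRNA by qRT-PCR, ACTB/GAPDH/POLR2A normalization; gain/loss fit relative to DMSO.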
Take `CCOC(=O)COc1cc(-n2ncc(C(F)(F)F)c(C)c2=O)c(F)cc1Cl`: the molecule was called inactive.

`CCCCOC(=O)[C@@H](C)Oc1ccc(Oc2ccc(C(F)(F)F)cn2)cc1`: the call was inactive.

`CCCOC(=O)c1ccc(C(=O)OCCC)nc1`: the call was inactive.

As for `CC(C)CCCCCCc1ccc(O)cc1`, the outcome was inactive.

With `C[C@]12C[C@H](O)[C@H]3[C@@H](CCC4=CC(=O)CC[C@@]43C)[C@@H]1CC[C@@H]2C(=O)CO`, the outcome was inactive.

`CC(C)(C)[C@@H](O)[C@@H](Cc1ccc(Cl)cc1)n1cncn1`: the AC50 is 27.8 µM (active).

Turning to `CCCCCOC(=O)COc1cc(N2C(=O)C3=C(CCCC3)C2=O)c(F)cc1Cl`, the molecule was called inactive.

Take `C[C@]12CC[C@@H]3c4ccc(O)cc4C[C@@H](CCCCCCCCCS(=O)CCCC(F)(F)C(F)(F)F)[C@H]3[C@@H]1CC[C@@H]2O` (stereo partly specified): the call was inactive.

Consider `C#CCOC(=O)[C@@H](C)Oc1ccc(Oc2ncc(Cl)cc2F)cc1`, for which the AC50 was 13.2 µM (active).

For the molecule `S=C([S-])NCCNC(=S)[S-].[Mn+2]`, the AC50 was 3.6 µM (active).

For the molecule `CCN(CC)C(=O)c1cccc(C)c1`, the call was inactive.

Read-out in another assay: Cytochrome P450 7A1 (Homo sapiens) (UniProt P22680)
Nature of the assay: LTEA_HepaRG_CYP7A1: Life Technologies and Expression Analysis (LTEA) Assay for Cytochrome P450 7A1 (CYP7A1) using HepaRG (AID 2283496). The following applies: mRNA level, 48 h; actives raise or lower the signal. The method in brief: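 HepaRG, 48 h exposure, 8-pt half-log series from 100 uM, 0.5% DMSO vehicle, duplicates. Readout: TaqMan qRT-PCR mRNA vs three housekeeping genes; bidirectional curve fit against DMSO baseline.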
Consider `Cc1nn(C)c(Oc2ccccc2)c1C=NOCc1ccc(C(=O)OC(C)(C)C)cc1`, for which the AC50 was 34.7 µM (active).

As to `CCCCOCCOCCOCc1cc2c(cc1CCC)OCO2`, the result was inactive.

`S=C(S)NCCNC(=S)S.[Mn+2].[S-]C([S-])=NCCN=C([S-])[S-].[Zn+2]`: the concentration at half-maximal activity (AC50) was 1.57 µM (active) and 1.44 µM (active) and 1.47 µM (active).

With `CCOC(=O)C(C)Oc1ccc(Oc2nc3ccc(Cl)cc3o2)cc1` (stereo unspecified), the AC50 was 19.9 µM (active).

Consider `CCOC(=O)COc1cc(-n2ncc(C(F)(F)F)c(C)c2=O)c(F)cc1Cl`, for which the outcome was inactive.

`CSC(=O)c1cccc2nnsc12`: the molecule was classed as inactive.

Regarding `O=C(O)c1ccccc1`, the molecule was called inactive.

As to `CCCCOC(=O)[C@@H](C)Oc1ccc(Oc2ccc(C(F)(F)F)cn2)cc1`, the AC50 was 34.2 µM (active).

As to `CCCOC(=O)c1ccc(C(=O)OCCC)nc1`, the call was inactive.

On to `CC(=O)S[C@@H]1CC2=CC(=O)CC[C@]2(C)[C@H]2CC[C@@]3(C)[C@@H](CC[C@@]34CCC(=O)O4)[C@H]12`, for which the AC50 was 62.4 µM (active).

Consider `CC(C)CCCCCCc1ccc(O)cc1`, for which the call was inactive.

As for `CCC(C)OC(=O)N1CCCCC1CCO` (stereo unspecified), the result was inactive.

As to `OB(O)O`, the molecule was classed as inactive.

With `C[C@]12C[C@H](O)[C@H]3[C@@H](CCC4=CC(=O)CC[C@@]43C)[C@@H]1CC[C@@H]2C(=O)CO`, the outcome was inactive.

As to `CC(C)(C)[C@@H](O)[C@@H](Cc1ccc(Cl)cc1)n1cncn1`, the outcome was inactive.

Regarding `CCCCCOC(=O)COc1cc(N2C(=O)C3=C(CCCC3)C2=O)c(F)cc1Cl`, the molecule was classed as inactive.

Turning to `CC(C)(c1ccc(O)cc1)c1ccc(O)cc1`, the call was inactive.

As for `C=CCOC(Cn1ccnc1)c1ccc(Cl)cc1Cl` (stereo unspecified), the AC50 was 35.3 µM (active).

As to `c1ccc(Nc2ccccc2)cc1`, the result was inactive.

Consider `O=C(Nc1ccc([N+](=O)[O-])cc1Cl)c1cc(Cl)ccc1O`, for which the half-maximal activity concentration (AC50) was 13.6 µM (active).

On to `CCN(Cc1c(F)cccc1Cl)c1c([N+](=O)[O-])cc(C(F)(F)F)cc1[N+](=O)[O-]`, for which the AC50 was 50 µM (active).

`C[C@]12CC[C@@H]3c4ccc(O)cc4C[C@@H](CCCCCCCCCS(=O)CCCC(F)(F)C(F)(F)F)[C@H]3[C@@H]1CC[C@@H]2O` (stereo partly specified): the AC50 is 15 µM (active).

Turning to `C#CCOC(=O)[C@@H](C)Oc1ccc(Oc2ncc(Cl)cc2F)cc1`, the molecule was classed as inactive.

As for `S=C([S-])NCCNC(=S)[S-].[Mn+2]`, the AC50 was 4.73 µM (active).

Regarding `CN(C)C(=O)Nc1ccc(Cl)c(Cl)c1`, the AC50 was 6.86 µM (active).

For `CCN(CC)C(=O)c1cccc(C)c1`, the result was inactive.

Read-out in the next assay: Glutathione S-Transferase (GSTA2), GSTA2 (gene 2939)
Nature of the assay: LTEA_HepaRG_GSTA2: Life Technologies and Expression Analysis (LTEA) Assay for Glutathione S-Transferase (GSTA2) using HepaRG (AID 2283497). The following applies: mRNA level, 48 h; actives raise or lower the signal. Put shortly: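 qRT-PCR readout of GSTA2 transcript, normalized to three housekeeping genes, fitted bidirectionally against 0.5% DMSO baseline. Differentiated HepaRG cells received compound for 48 h at 8 concentrations (top 100 uM, half-log steps).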
Take `Cc1nn(C)c(Oc2ccccc2)c1C=NOCc1ccc(C(=O)OC(C)(C)C)cc1`: the AC50 is 30.4 µM (active).

For the molecule `CCCCOCCOCCOCc1cc2c(cc1CCC)OCO2`, the molecule was classed as inactive.

In the case of `S=C(S)NCCNC(=S)S.[Mn+2].[S-]C([S-])=NCCN=C([S-])[S-].[Zn+2]`, the AC50 was 890 nM (active) and 1.14 µM (active) and 997 nM (active).

With `CCOC(=O)C(C)Oc1ccc(Oc2nc3ccc(Cl)cc3o2)cc1` (stereo unspecified), the AC50 is 38.3 µM (active).

Turning to `CCOC(=O)COc1cc(-n2ncc(C(F)(F)F)c(C)c2=O)c(F)cc1Cl`, the molecule was called inactive.

Consider `CSC(=O)c1cccc2nnsc12`, for which the molecule was called inactive.

For the molecule `O=C(O)c1ccccc1`, the call was inactive.

In the case of `CCCCOC(=O)[C@@H](C)Oc1ccc(Oc2ccc(C(F)(F)F)cn2)cc1`, the molecule was called inactive.

For the molecule `CCCOC(=O)c1ccc(C(=O)OCCC)nc1`, the call was inactive.

Regarding `CC(=O)S[C@@H]1CC2=CC(=O)CC[C@]2(C)[C@H]2CC[C@@]3(C)[C@@H](CC[C@@]34CCC(=O)O4)[C@H]12`, the AC50 was 69.5 µM (active).

With `CC(C)CCCCCCc1ccc(O)cc1`, the molecule was classed as inactive.

For `CCC(C)OC(=O)N1CCCCC1CCO` (stereo unspecified), the outcome was inactive.

In the case of `OB(O)O`, the molecule was called inactive.

On to `C[C@]12C[C@H](O)[C@H]3[C@@H](CCC4=CC(=O)CC[C@@]43C)[C@@H]1CC[C@@H]2C(=O)CO`, for which the call was inactive.

Turning to `CC(C)(C)[C@@H](O)[C@@H](Cc1ccc(Cl)cc1)n1cncn1`, the molecule was classed as inactive.

As to `CCCCCOC(=O)COc1cc(N2C(=O)C3=C(CCCC3)C2=O)c(F)cc1Cl`, the molecule was called inactive.

With `CC(C)(c1ccc(O)cc1)c1ccc(O)cc1`, the result was inactive.

As to `c1ccc(Nc2ccccc2)cc1`, the outcome was inactive.

In the case of `O=C(Nc1ccc([N+](=O)[O-])cc1Cl)c1cc(Cl)ccc1O`, the concentration at half-maximal activity (AC50) is 2.84 µM (active).

On to `CCN(Cc1c(F)cccc1Cl)c1c([N+](=O)[O-])cc(C(F)(F)F)cc1[N+](=O)[O-]`, for which the concentration at half-maximal activity (AC50) was 11.7 µM (active).

Turning to `C[C@]12CC[C@@H]3c4ccc(O)cc4C[C@@H](CCCCCCCCCS(=O)CCCC(F)(F)C(F)(F)F)[C@H]3[C@@H]1CC[C@@H]2O` (stereo partly specified), the AC50 was 28.1 µM (active).

Regarding `C#CCOC(=O)[C@@H](C)Oc1ccc(Oc2ncc(Cl)cc2F)cc1`, the molecule was called inactive.

For `S=C([S-])NCCNC(=S)[S-].[Mn+2]`, the concentration at half-maximal activity (AC50) was 2.38 µM (active).

As to `CN(C)C(=O)Nc1ccc(Cl)c(Cl)c1`, the AC50 was 50 µM (active).

As for `CCN(CC)C(=O)c1cccc(C)c1`, the molecule was classed as inactive.
